Screening results: PubChem, National Center for Advancing Translational Sciences (NCATS)
Only some compounds are listed: those with a hit (about 19% of all), similar ones and a draw of the others.
KB-3-1 cytotox – kills parental KB-3-1 adenocarcinoma cells. KB-3-1 viability, CellTiter-Glo ATP luminescence, 72 h. Potency, µM (series often up to 46.1 µM), actives largely listed as cytotoxic. 1.4% of 400,000 active. AID 1347075; further: nearly all actives have a fitted effect of over 60% in size
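KB-3-1 cells, DMEM (no phenol red) + 10% FBS; compound by pin transfer, 72 h, 37 °C. Readout: CellTiter-Glo luminescence after 10 min. Data normalized, curve-fitted.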
HT1080NT lethal – kills 2HG-producing HT-1080-NT fibrosarcoma cells | HT-1080-NT fibrosarcoma viability, CellTiter-Glo ATP luminescence, 48 h | Potency, µM (top dose mostly 46.1 µM), inactives show at the top dose activity, negative = less viability, most hits filed as cytotoxic | 1.6% of 360,000 active | AID 686970;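 further: NT is the 2HG producing partner of a matched IDH1 knockdown line; 0% = DMSO-treated cells and -100% = media-only wells without cells; nearly all actives have a fitted effect of over 55% in size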
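Luminescent CellTiter-Glo readout after 48 hours of compound exposure at 37 degrees C defined viability of HT-1080-NT cells. Activity was normalized to DMSO wells and cell-free media wells; concentration-response curves were fitted and assigned curve classes.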
TDP1 cell noCPT – qHTS for Inhibitors of human tyrosyl-DNA phosphodiesterase 1 (TDP1): qHTS in cells in absence of CPT; DT40 Tdp1-/- hTDP1 cells, no CPT, ATP luminescence, 48 h; Potency, µM (highest dose often 46.2 µM), for inactives: top-dose activity change, negative = growth inhibition, hits mostly inhibitors; 15% of 420,000 active; AID 686978, 2013; further: nearly all actives have a fitted effect of over 55% in size
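Luminescent ATP content (CellTiter-Glo) served as the growth readout. Knockout chicken DT40 cells expressing human TDP1 were exposed to compounds without camptothecin for a minimum 48 hr at 37 °C.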
KB-V1 cytotox – KB-V1 MDR subline cytotoxicity; KB-V1 MDR cells viability, CellTiter-Glo, 72 h; Potency, µM (top dose mostly 46.1 µM), hits mostly cytotoxic; 3.4% of 400,000 active; AID 1347076; further: nearly all actives have a fitted effect of over 60% in size
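KB-V1, DMEM (no phenol red) + 10% FBS; cpd pin-transferred, titration series; 72 h, 37 degrees C; CellTiter-Glo, luminescence. Data normalized, curve-fit.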
HT1080 IDH1KD tx – HT-1080 IDH1 knockdown cell toxicity (counter line); HT-1080 IDH1 knockdown viability, ATP luminescence, 48 h; Potency, µM (doses to about 46.1 µM), for inactives: top-dose activity, negative = toxicity, actives largely listed as cytotoxic; 2% of 360,000 active;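 further: 0% = DMSO wells and -100% = cell-free medium wells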
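HT-1080-IDH1KD cells (IDH1 knocked down), 750/well in RPMI with 5% FBS, treated with compound 48 h at 37 degrees C. Viability by CellTiter-Glo luminescence, normalised to DMSO and no-cell wells; concentration-response curves classed.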
TDP1 cell CPT – growth inhibition of DT40 Tdp1-/-;hTDP1 cells with camptothecin (screen for TDP1 inhibitors); Potency, µM (top dose mostly 46.2 µM), inactives show at the top dose activity change, negative = growth inhibition, usual class: inhibitors; AID 686979; 12% of 420,000 active; chicken DT40 Tdp1-/-;hTDP1 cells + 20 nM CPT, ATP luminescence, 48 h; further: nearly all actives have a fitted effect of over 55% in size
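Chicken DT40 Tdp1-/- cells complemented with human TDP1, 400 cells/well, exposed to compounds plus 20 nM camptothecin for at least 48 h at 37 C; viability read as ATP content by CellTiter-Glo luminescence.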
* = called active by the depositor; i = inactive; ? = inconclusive; nt = not tested or not shown; [ ] = dose if it differs, or a comment. The call rests on the fitted dose curve; in most records, active means well fitted curve in the direction sought with a large enough effect; inconclusive means small, poorly fitted or top-dose-only effect, or another doubt; inactive means no such curve, though single readings can be large; an effect the other way counts as inactive or inconclusive. Unless noted, on the % scale 0 is the no-effect control and ±100 the full control effect; potency means the concentration at half of the fitted maximal effect.

SMILES	KB-3-1 cytotox	HT1080NT lethal	TDP1 cell noCPT	KB-V1 cytotox	HT1080 IDH1KD tx	TDP1 cell CPT
COC(=O)c1c(NC(=O)CCC(=O)O)sc(Cc2ccccc2)c1C	i	-6%	-1%	i	-3%	-26%
O=C(N/N=C/c1ccc(OC2CSC2)cc1)c1ccc(CN2CCOCC2)cc1	?	?	?	?	?	-11%
CCOC(=O)C1(C)CCCN(C(=O)c2cccc(C(F)(F)F)c2)C1 (configuration not stated)	i	-2%	?	i	0%	?
COCCNC(=O)CCC(=O)NNc1nc2ccccc2c2nc(-c3ccccc3)nn12	i	-12%	?	i	-6%	?
O=C1N(Cc2ccccc2)c2ccccc2C1(O)c1c[nH]c2ccccc12 (configuration not stated)	i	nt	-30%	i	nt	-17%
CCOc1cc(N2CCOCC2)c(OCC)cc1NC(=O)Cn1cnnn1	?	2%	17%	i	-3%	-13%
Cn1nc(C(=O)Nc2nc(-c3ccccn3)cs2)c2ccccc2c1=O	i	0%	1.3µM*	1.3µM*	-11%	4.6µM*
O=c1cc(N2CCCC2)c(-c2ccccc2)n[nH]1	i	13%	-10%	i	4%	-9%
CN1c2cccc3cccc(c23)N(C)C1c1cccs1	i	11%	-14%	i	0%	-4%
CCNC(=O)C1(C)CCCN(Cc2ccc(-n3ccnc3)cc2)C1 (configuration not stated)	i	23%	-13%	i	-2%	-5%
COc1ccccc1C(O)c1ncc(-c2ccccc2C)[nH]1 (configuration not stated)	i	?	-17%	i	26%	-11%
Cc1csc(=O)n1CCC(=O)OC(C)C(=O)NCc1ccccc1 (configuration not stated)	i	0%	2%	i	0%	0%
Cc1ccc(S(=O)(=O)C(CNC(=O)C(=O)NCc2ccc(Cl)cc2)c2ccco2)cc1 (configuration not stated)	i	nt	-14%	i	nt	-3%
CCOC(=O)N(NC(=O)C(O)(C(C)C)C(C)C)c1ccccc1	i	0%	-11%	i	-1%	0%
CCNc1ccccc1CP(=O)(c1ccccc1)c1ccccc1O (configuration not stated)	i	-8%	2.6µM*	i	5%	?
Cc1ccc(CN2CCC[C@]3(N[C@H](c4ccccc4)[C@@H]4C(=O)N(Cc5ccccc5)C(=O)[C@@H]43)C2=O)cc1	i	-4%	16µM*	i	-17%	26µM*
COc1cccc(CNC(=O)CN2C(=O)N(c3ccc(C)cc3C)S(=O)(=O)c3ccccc32)c1OC	i	nt	21µM*	i	nt	?
CCN(CC)C(=O)Oc1ccc2c(=O)c(-c3ccc(OC)cc3)coc2c1	?	-13%	23µM*	12µM*	4%	?
Cc1c(NC(=O)c2noc3c2CCc2ccccc2-3)c(=O)n(-c2ccccc2)n1C	i	5%	-21%	i	-1%	3%
COc1ccc(C(=O)C[n+]2cn(C(F)F)c3ccccc32)c(F)c1	i	21µM*	21µM*	i	?	?
CCC/C=C/c1ccc(CN2C(C(C)C)C(=O)N(Cc3cn(CCC4OCCCO4)nn3)CCS2(=O)=O)cc1 (configuration not stated)	i	-4%	?	i	-17%	?
O=C1Nc2ccccc2/C1=C/c1ccccc1Cl	i	?	?	i	?	6%
CCCC(C(=O)NC(C)(C)C)N(CC1CCCO1)C(=O)c1snc(C(N)=O)c1N (configuration not stated)	i	12%	-4%	?	18%	18%
CCn1nnnc1SCC(=O)c1cccc(OC)c1	i	2%	?	i	5%	?
Cc1ccc(S(=O)(=O)N2CCCCC2CCNC(=O)C(=O)NCc2ccco2)cc1 (configuration not stated)	?	?	7.3µM*	?	13µM*	13µM*
SMILES	KB-3-1 cytotox	HT1080NT lethal	TDP1 cell noCPT	KB-V1 cytotox	HT1080 IDH1KD tx	TDP1 cell CPT
COc1ccc(-c2cc(C(=O)N3CC4(C)CC3CC(C)(C)C4)no2)cc1OC (configuration not stated)	i	8%	16µM*	21µM*	-2%	?
O=c1[nH]cnc2c1ncn2C1CCC(CO)O1 (configuration not stated)	i	22%	?	i	-1%	13µM*
O=C(NCCc1ccccc1)c1cc(-c2cccc(Cl)c2)on1	i	nt	-5%	i	nt	-14%
O=C(CCC(=O)N1CCN(c2ccc(Cl)c(Cl)c2)CC1)c1ccccc1	?	?	18µM*	i	-5%	21µM*
CC(=O)c1c(C)[nH]c(C(=O)Nc2ccccc2N2CCOCC2)c1C	i	-3%	?	i	-1%	?
NC(=O)c1cc(-c2ccccc2)nc(N2CCOCC2)n1	i	?	12µM*	i	?	21µM*
CCOc1ccccc1C1C2CCCCC2(O)CCN1C(=O)c1cccs1 (configuration not stated)	i	2%	-23%	23µM*	-2%	5%
C(=NN=C1c2ccccc2-c2ccccc21)c1c[nH]c2ccccc12	?	-10%	?	23µM*	?	?
Cc1cccc(C)c1NC(=O)CNC(=O)CNC(=O)c1ccc2ccccc2c1	i	-3%	-5%	i	0%	-12%
CC(C)c1nnc(NC(=O)c2cccs2)s1	i	-1%	-7%	i	3%	2%
CCc1ccc(OCC2c3cc(OC)c(OC)cc3CCN2C(=O)Cc2ccc(OC)c(OC)c2)cc1 (configuration not stated)	i	nt	?	i	nt	?
Cc1ccc(NC(=O)c2oc3ccc(S(=O)(=O)N4CCOCC4)cc3c2C)cc1C	i	-29%	-18%	i	-26%	?
COc1ccccc1OCC(=O)NNC(=O)c1ccoc1C	i	7%	?	i	-19%	15µM*
